# Assay outcomes from PubChem.
# T cruzi growth-1 = T. cruzi proliferation inhibition | T. cruzi beta-gal in NIH3T3, GalScreen luminescence, 90 h | inhibition, % at 8.34 µM | 77,000 compounds, 5.9% hits | AID 624255;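 active = mean inhibition above about 93%, with at least 55% of replicates each passing it, limit read from the data, passing the limit was not always enough; inconclusive = only one of those two conditions holds; inactive = neither condition holds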
# C diff HTS = inhibitors of Clostridium difficile growth; Clostridium difficile clinical isolate growth, OD600, 24 h; stronger effect = lower value; growth activity, negative = inhibition, % at 16 µg/mL (by protocol); 86,000 compounds, 0.25% hits; AID 1259249;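 active = mean growth activity at or below -80% and every replicate also at or below -80%; inconclusive = mean at or below -80% but some replicate above -80%; inactive = mean growth activity above -80%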;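 also: 0% = DMSO wells and -100% = levofloxacin 16 µg/mL wells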
# T cruzi growth-2 = blocks T. cruzi growth in NIH3T3 host cells; shares compounds with T cruzi growth-1; T. cruzi beta-gal in NIH3T3, GalScreen luminescence, 90 h; 5,600 compounds, 72% hits; inhibition, % at 8.35 µM;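 active = mean replicate inhibition above about 95% and at least 55% of replicates individually reaching it, limit read from the data; inconclusive = only one of the two criteria is met; inactive = neither criterion is met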
# T cruzi growth-3 = Trypanosoma cruzi proliferation inhibition | inhibition, % at 2.09 µM | 5,600 compounds, 21% hits | shares compounds with T cruzi growth-1 | T. cruzi beta-gal in NIH3T3, GalScreen luminescence, 90 h | AID 651740;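 active = mean inhibition above about 95%, with at least 55% of replicates also reaching it, limit read from the data; inconclusive = meets just one of the two conditions; inactive = meets neither condition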;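 also: plate controls were neutral control median for no effect and positive control median for full effect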
# 3T3 cytotox = kills mouse NIH/3T3 fibroblasts; NIH/3T3 viability, CellTiter-Glo ATP luminescence, 90 h; cytotoxicity (signal decrease), % at 8.35 µM; AID 651742; 5,600 compounds, 14% hits; shares compounds with T cruzi growth-1;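 active = mean signal decrease across replicates above about 35% based on untreated-well scatter, with enough replicates individually passing, limit read from the data; inconclusive = no rule stated though some were filed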;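 also: 0% = median of neutral control wells and 100% = median of positive control wells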
# 3T3 cytotox 2 = NIH/3T3 (mouse) viability loss; shares compounds with T cruzi growth-1; NIH/3T3 viability, CellTiter-Glo ATP luminescence, 90 h; inhibition, % at 24.9 µM; 5,600 compounds, 56% hits; AID 651744;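 active = mean loss of cell viability signal at or above a set limit, and enough replicates individually reaching it; inconclusive = meets only the mean limit or only the replicate share; inactive = meets neither condition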;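 also: 0% = median of neutral control wells and 100% = median of positive control wells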
# Numbers without * were called inactive; u = inconclusive; x = no result shown; ! = not active in a repeat. The entries come from a sample that favours hits as a whole.
SMILES,T cruzi growth-1,C diff HTS,T cruzi growth-2,T cruzi growth-3,3T3 cytotox,3T3 cytotox 2
O=C(C[C@@H]1C[C@H]2c3cc(NC(=O)C4CCOCC4)ccc3O[C@H]2[C@H](CO)O1)NCc1cccc(F)c1,40,-3,x,x,x,x
CC(C)CC#Cc1ccc2c(c1)O[C@@H](CN(C)S(=O)(=O)c1cccc(F)c1)[C@H](C)CN([C@H](C)CO)S2(=O)=O,121*,8,103*,87,45*,106*
C[C@@H]1CN([C@H](C)CO)S(=O)(=O)c2ccc(-c3cccc(C(=O)N(C)C)c3)cc2O[C@@H]1CN(C)C(=O)Nc1ccc(F)cc1,22,-3,x,x,x,x
C[C@@H]1CCCCO[C@H](CN(C)S(=O)(=O)c2ccc(F)cc2)[C@H](C)CN([C@H](C)CO)C(=O)c2cc(NS(=O)(=O)c3ccc(F)cc3)ccc2O1,115*,1,106*,u,10,-5
C/C=C/c1ccc2c(c1)O[C@H](CN(C)C(=O)c1ccc3c(c1)OCO3)[C@@H](C)CN([C@@H](C)CO)S2(=O)=O,50,-3,x,x,x,x
C[C@@H](O)C#Cc1ccc([C@H]2[C@@H](CO)N3CCCCN(C(=O)c4cccc(F)c4)C[C@@H]23)cc1,100*,-2,88,60,2,22
COc1ccc(NC(=O)Nc2ccc3c(c2)C(=O)N([C@H](C)CO)C[C@H](C)[C@@H](CN(C)C(=O)Nc2ccc(C(F)(F)F)cc2)OCCCC[C@@H](C)O3)cc1,112,-8,x,x,x,x
C[C@@H]1CN([C@H](C)CO)C(=O)c2cc(NC(=O)C3CCCCC3)ccc2O[C@@H]1CN(C)C(=O)NC1CCCCC1,18,4,x,x,x,x
C[C@@H]1CN([C@@H](C)CO)C(=O)c2cc(NS(=O)(=O)c3ccc(Cl)cc3)ccc2O[C@@H](C)CCCCO[C@H]1CN(C)C(=O)Nc1cccc2ccccc12,96*,-9,107*,102*,-13,13
C[C@@H]1CN([C@H](C)CO)C(=O)c2cc(C#CCc3ccccc3)cnc2O[C@@H]1CN(C)C(=O)C1CCCCC1,35,0,x,x,x,x
O=S(=O)(c1ccccc1)N1CC[C@@H]2[C@H](CO)Nc3ccc(C#Cc4cccc(F)c4)cc3[C@@H]21,u,32,101*,111*,46*,59*
COc1ccc(S(=O)(=O)N2CCCCN3[C@H](CO)[C@H](c4ccc(C5=CCCC5)cc4)[C@H]3C2)cc1,94,30,x,x,x,x
CCCN1C[C@@H](C)[C@H](OC)CN(C)C(=O)c2ccc(NC(=O)c3cccc(F)c3)cc2OC[C@H]1C,102*,x,104*,63,11,37*
C[C@@H]1CN([C@H](C)CO)C(=O)CCCn2nncc2CO[C@@H]1CN(C)C(=O)Nc1ccc(C(F)(F)F)cc1,28,x,x,x,x,x
COCCNC(=O)C[C@@H]1C=C[C@@H](NC(=O)NC2CCCC2)[C@H](CO)O1,12,x,x,x,x,x
CN1c2ccc(C#Cc3cccnc3)cc2[C@@H]2[C@@H](CCN2C(=O)C2CCCC2)[C@@H]1CO,x,13,x,x,x,x
CCCNC(=O)N1CC2(C1)CN(C(=O)CN1CCOCC1)[C@@H](CO)c1[nH]c3cc(OC)ccc3c12,x,-7,x,x,x,x
C[C@@H](NC(=O)C[C@@H]1C[C@@H]2c3cc(NC(=O)C4CCC4)ccc3O[C@@H]2[C@H](CO)O1)c1ccccc1,-2,-25,x,x,x,x
COc1ccccc1C#Cc1ccc([C@H]2[C@H](CO)N3CCCCN(S(C)(=O)=O)C[C@@H]23)cc1,u,4,106*,74,39*,70*
C[C@@H]1CCCCO[C@H](CN(C)C(=O)C2CCCCC2)[C@@H](C)CN([C@@H](C)CO)C(=O)c2cc(NS(=O)(=O)c3ccc(F)cc3)ccc2O1,57,-9,x,x,x,x
CC(C)NC(=O)N(C)C[C@@H]1Oc2cc(C#CC3CC3)ccc2S(=O)(=O)N([C@H](C)CO)C[C@H]1C,17,0,x,x,x,x
C[C@@H]1CN([C@H](C)CO)S(=O)(=O)c2ccc(C3=CCCC3)cc2O[C@H]1CN(C)Cc1cccnc1,101*,7,93,76,u,36*
C[C@H](CO)N1C[C@H](C)[C@@H](CN(C)Cc2ccc(C(F)(F)F)cc2)Oc2ccc(NC(=O)Cc3cn(C)c4ccccc34)cc2C1=O,118*,1,107*,13,6,14
C[C@@H]1CN([C@H](C)CO)S(=O)(=O)c2ccc(-c3ccncc3)cc2O[C@H]1CN(C)C(=O)Nc1ccc(C(F)(F)F)cc1,u,6,106*,90,38*,73*
CO[C@@H]1CN(C)C(=O)c2cc(NS(C)(=O)=O)ccc2OC[C@@H](C)N(C(=O)CC2CC2)C[C@@H]1C,-29,-2,x,x,x,x
SMILES,T cruzi growth-1,C diff HTS,T cruzi growth-2,T cruzi growth-3,3T3 cytotox,3T3 cytotox 2
C[C@@H]1CN([C@H](C)CO)C(=O)Cc2cc(NC(=O)CCCCCC(=O)Nc3ccccc3N)ccc2O[C@H]1CN(C)Cc1ccccc1,21,-12,x,x,x,x
CCCC#Cc1ccc2c(c1)O[C@H](CN(C)Cc1ccncc1)[C@H](C)CN([C@@H](C)CO)S2(=O)=O,118*,7,90,65,u,41*
C[C@H]1CCCCO[C@@H](CN(C)C(=O)Nc2ccc(C(F)(F)F)cc2)[C@@H](C)CN([C@@H](C)CO)C(=O)c2cc(NS(=O)(=O)c3ccccc3)ccc2O1,u,2,u,107*,-10,18
C[C@@H]1CCCCO[C@H](CN(C)C(=O)Nc2ccc(C(F)(F)F)cc2)[C@@H](C)CN([C@@H](C)CO)C(=O)c2cc(NC(=O)Nc3ccccc3)ccc2O1,x,-6,x,x,x,x
Cc1ccc(S(=O)(=O)Nc2ccc3c(c2)C(=O)N([C@@H](C)CO)C[C@H](C)[C@@H](CN(C)C(=O)Cc2ccccc2)OCCCC[C@@H](C)O3)cc1,u,x,106*,64,-28,-4
O=C(C[C@@H]1C[C@@H]2c3cc(NC(=O)Nc4ccccc4)ccc3O[C@@H]2[C@H](CO)O1)NCc1ccncc1,52,x,x,x,x,x
CCCN(C)C[C@@H]1Oc2cc(-c3ccc(C#N)cc3)ccc2S(=O)(=O)N([C@H](C)CO)C[C@@H]1C,x,0,x,x,x,x
COc1ccccc1-c1ccc([C@@H]2[C@H](C#N)N(C(=O)C3CC3)[C@H]2CO)cc1,102*,9,49,-3,13,47*
C[C@@H]1CN([C@@H](C)CO)S(=O)(=O)c2ccc(C3=CCCC3)cc2O[C@@H]1CN(C)C(=O)c1ccc(F)cc1,x,1,x,x,x,x
C[C@@H]1CCCCO[C@@H](CN(C)Cc2ccc(C(F)(F)F)cc2)[C@H](C)CN([C@H](C)CO)C(=O)c2cc(NC(=O)Nc3ccc(F)cc3)ccc2O1,110*,x,92,108*,10,57*
C[C@H](CO)N1C[C@H](C)[C@H](CN(C)C(=O)NC2CCCCC2)OCCCC[C@H](C)Oc2ccc(NC(=O)Nc3ccc(C(F)(F)F)cc3)cc2C1=O,80,3,x,x,x,x
CCC(=O)N1C[C@H](C)[C@@H](OC)CN(C)C(=O)c2cc(NC(=O)Nc3ccc(Cl)cc3)ccc2OC[C@H]1C,-6,x,x,x,x,x
OC[C@@H]1[C@@H](c2ccc(C#Cc3cccnc3)cc2)[C@@H]2CN(Cc3ccccc3F)CCCCN12,112*,-3,103*,98*,36*,104*
COc1ccc(NC(=O)N2CC[C@@H]3[C@H]2c2cc(-c4cccc(C(=O)N(C)C)c4)ccc2N(C)[C@H]3CO)cc1,13,-7,x,x,x,x
